TDP1 cell CPT = growth inhibition of DT40 Tdp1-/-;hTDP1 cells with camptothecin (screen for TDP1 inhibitors); chicken DT40 Tdp1-/-;hTDP1 cells + 20 nM CPT, ATP luminescence, 48 h; Potency, µM (highest dose often 46.2 µM), for the others: at the highest dose activity change, negative = growth inhibition, actives largely listed as inhibitors; actives 12% (n = 420,000); AID 686979; further: potency means the concentration at half of the fitted maximal effect; nearly all actives have a fitted effect of over 55% in size
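Chicken DT40 Tdp1-/- cells stably complemented with human TDP1 were seeded at 400 cells/well in medium containing 20 nM camptothecin, exposed to pin-transferred compounds, and grown at 37 °C for at least 48 hr. Viability was read as ATP luminescence.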
IL-1B inflam inh = inhibitors of inflammasome signaling (IL-1 beta secretion); actives 4.7% (n = 360,000); activity change, % at 57.5 µM; AID 743279; THP-1 LPS/ATP IL-1B secretion, AlphaLISA, 16 h; active compounds read low; in the data active means activity change below about -50%; inconclusive means mostly about -30% to -49%
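Secreted IL-1B measured by AlphaLISA bead assay after 16 h compound exposure of THP-1 cells; compounds (final up to 57.5 uM) added 1 h before LPS (250 ng/mL) and ATP (1.25 mM) stimulation; lower signal means less secretion.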
DT40 TDP1 no CPT = qHTS for Inhibitors of human tyrosyl-DNA phosphodiesterase 1 (TDP1): qHTS in cells in absence of CPT | DT40 Tdp1-/- hTDP1 cells, no CPT, ATP luminescence, 48 h | Potency, µM (titrated, usually from 46.2 µM), inactives show at the highest dose activity change, negative = growth inhibition, most hits filed as inhibitors | actives 15% (n = 420,000) | AID 686978, 2013; further: potency means the concentration at half of the fitted maximal effect; nearly all actives have a fitted effect of over 55% in size
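Luminescent ATP content (CellTiter-Glo) served as the growth readout. Knockout chicken DT40 cells expressing human TDP1 were exposed to compounds without camptothecin for a minimum 48 hr at 37 °C.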
ELG1 DNA repair = inhibitors of ELG1-dependent DNA repair in HEK293T cells; HEK293T ELG1-luciferase reporter, luminescence, 16 h; DNA damage induced by 5-fluorouridine; Potency, µM (doses to about 46.1 µM), inactives show top-dose activity change, negative = inhibition, hits mostly inhibitors; actives 2.3% (n = 330,000); AID 504467; further: potency means the concentration at half of the fitted maximal effect; nearly all actives have a fitted effect of over 55% in size
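Reporter activity after DNA damage by 5-fluorouridine is monitored. Compound-treated cells incubate 16 hr at 37 °C, then ONE-Glo is added for 30 min before luminescence reading.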
HT1080 IDH1KD tx = kills HT-1080 cells with IDH1 knockdown. Potency, µM (top dose mostly 46.1 µM), inactives show at the highest dose activity, negative = toxicity, usual class: cytotoxic. actives 2% (n = 360,000). AID 686971. HT-1080 IDH1 knockdown viability, ATP luminescence, 48 h;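 further: potency means the concentration at half of the fitted maximal effect; 0% = DMSO wells and -100% = cell-free medium wells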
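In this qHTS, HT-1080 cells depleted of IDH1 are exposed for 48 h at 37 °C to compound titrations. Toxicity is scored from CellTiter-Glo luminescence, with DMSO as full viability and medium alone as none.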
HT1080-NT tox = kills 2HG-producing HT-1080-NT fibrosarcoma cells | HT-1080-NT fibrosarcoma viability, CellTiter-Glo ATP luminescence, 48 h | Potency, µM (doses to about 46.1 µM), inactives show at the top dose activity, negative = less viability, hits mostly cytotoxic | actives 1.6% (n = 360,000) | AID 686970;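 further: NT is the 2HG producing partner of a matched IDH1 knockdown line; potency means the concentration at half of the fitted maximal effect; 0% = DMSO-treated cells and -100% = media-only wells without cells; nearly all actives have a fitted effect of over 55% in size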
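750 cells/well, RPMI + 5% FBS; 2 h settle, compound pin-transfer, 48 h at 37 degrees C. CellTiter-Glo 10 min RT, luminescence. Normalized to DMSO and media-only wells.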
Numbers without * were called inactive; ? = inconclusive; nt = no result shown; [ ] = dose if it differs, or a comment. Hits are enriched below; roughly 19% of the tested compounds scored in any of these assays. Unless noted, the call rests on the fitted dose curve; in most records, active means well fitted curve in the direction sought with a large enough effect; inconclusive means small, poorly fitted or top-dose-only effect, or another doubt; inactive means no such curve, though single readings can be large; an effect the other way counts as inactive or inconclusive. Unless noted, on the % scale 0 is the no-effect control and ±100 the full control effect.

SMILES	TDP1 cell CPT	IL-1B inflam inh	DT40 TDP1 no CPT	ELG1 DNA repair	HT1080 IDH1KD tx	HT1080-NT tox
Cc1ccc(NC(=S)Nc2ccccn2)cc1C	23.1µM*	56.8	16.4µM*	?	-1.1%	14.8%
CCOC(=O)c1cnc2c(C)c(Cl)ccc2c1NCCc1ccc(OC)c(OC)c1	?	nt	16.4µM*	nt	nt	nt
CCOC(=O)c1sc(Nc2nc(C)cc(C)n2)nc1C	7.31µM*	30.7	6.51µM*	?	0.9%	-4.7%
CNc1ncncc1-c1ccccc1OC	2.6%	nt	-18.8%	nt	nt	nt
Cc1cc(C)n(C(=O)/C=C/c2cccs2)n1	-2.5%	-24.9	?	?	12.7%	5.0%
COc1ccc(-n2ncc3c(SCC(=O)N4CCN(c5ccccc5OC)CC4)ncnc32)cc1	?	39.5	20.6µM*	16.4µM*	-0.8%	-2.5%
COC(=O)c1sccc1NC(=O)CC1NCCNC1=O (stereo not given)	-5.4%	0.0	8.3%	7.6%	12.8%	2.1%
O=C(NCc1ccccc1)N1CCN(c2ccc(Cl)c(Cl)c2)CC1	18.4µM*	39.2	5.8µM*	-26.8%	?	?
CCOc1ccc(S(=O)(=O)NCCc2sc(-c3ccc(C)cc3)nc2C)cc1	?	nt	16.4µM*	nt	nt	nt
Cc1ccc(C2(c3ccccc3)NC(=O)N(CC(=O)N3CC(=O)Nc4ccccc43)C2=O)cc1C (stereo not given)	?	0.0	23.1µM*	8.2%	-21.5%	0.3%[9.24 µM]
Cc1ccc(/C=C(\C#N)C(=O)Nc2cccc(C)n2)cc1	-9.1%	-5.8	-23.0%	-16.3%	0.2%	-2.7%
CCCCCCn1c(-c2ccco2)nc2oc3cc(OC)ccc3c(=O)c2c1=O	?	-14.0	20.6µM*	?	12.7%	10.3%
CCOCCCNC(=O)/C(C#N)=C/c1cc(OC)c(O)c([N+](=O)[O-])c1	3.66µM*	0.0	2.91µM*	17.4%	4.61µM*	6.51µM*
CCOC(=O)C1CCCN(S(=O)(=O)c2c(C(=O)N3CCCCC3)c(C)n(C)c2C)C1 (stereo not given)	-10.6%	-1.2	8.0%	13.4%	13.5%	10.9%
Cc1[nH]c2ccccc2c1C(c1ccccn1)N1CCC(C(N)=O)CC1 (stereo not given)	20.6µM*	-16.7	18.4µM*	?	-16.6%	-3.7%
CCOC(=O)CNS(=O)(=O)c1cc(-c2nn(C)c(=O)c3ccccc23)ccc1C	?	-92.3*	?	-2.6%	-0.2%	2.1%
CCCOc1ccc(F)cc1-c1cc(C(=O)Nc2cc(OC)c(OC)c(OC)c2)[nH]n1	8.2µM*	-11.3	14.6µM*	nt	?	?
CCOC(=O)N1CCN(Cc2ccc3c(c2)CN(C(=O)c2cc(-c4ccccc4)no2)CCO3)CC1	?	nt	23.1µM*	nt	nt	nt
Cc1ccccc1-c1nc(C(=O)NCC2CCCO2)cc2c1[nH]c1ccccc12 (stereo not given)	11.6µM*	-51.4*	18.4µM*	?	-4.4%	-18.6%
CC1C(=O)C(C)C(c2ccc([N+](=O)[O-])cc2)NC1c1ccc([N+](=O)[O-])cc1 (stereo not given)	?	-8.1	18.4µM*	-26.1%	-18.0%	-0.1%
N#Cc1ccc(-c2ccc(OCC(=O)NN=Cc3ccncc3)cc2)cc1	?	36.1	?	?	6.5%	1.9%
CCNC(=O)CC1C(=O)N(c2ccc(C)cc2)C(=O)N1CCC(C)C (stereo not given)	0.1%	14.1	-0.4%	3.5%	23.1%	20.2%
CCc1ccc(NC(=O)CSC2=Nc3ccccc3C3=NC(CCC(=O)NCc4ccccc4OC)C(=O)N23)cc1 (stereo not given)	-1.3%	nt	-5.8%	nt	nt	nt
COc1cccc(N2CCN(c3ccc4nnc(CCC(=O)O)n4n3)CC2)c1	4.2%	nt	-1.2%	nt	nt	nt
Cc1ccc(-c2cc(C(=O)NCC3CCCO3)c3ccccc3n2)cc1C (stereo not given)	10.5%	1.1	5.4%	?	24.7%	8.6%
SMILES	TDP1 cell CPT	IL-1B inflam inh	DT40 TDP1 no CPT	ELG1 DNA repair	HT1080 IDH1KD tx	HT1080-NT tox
O=c1[nH]c(-c2cccnc2)nc2sc(-c3ccccc3)cc12	0.517µM*	16.3	0.517µM*	?	4.61µM*	?
O=C(NCCCn1ccnc1)/C(=C\c1ccccc1Cl)NC(=O)c1ccccc1	-3.9%	-2.7	-1.5%	-1.1%	7.8%	2.3%
CCOc1ccc(NS(=O)(=O)c2ccc(NC(=O)c3cccnc3)c(OC)c2)cc1	-10.4%	16.4	-20.0%	1.7%	0.7%	2.6%
Cc1cccc(C)c1C(O)c1ncc(-c2cccc(F)c2)[nH]1 (stereo not given)	-29.4%	13.3	-18.1%	nt	-0.8%	0.4%
Cc1ccc(NC(=O)COCc2cc(-c3cccs3)on2)cc1Cl	-4.8%	nt	-22.0%	nt	nt	nt
CCn1c(C(=O)N2CCC(C(=O)NCCc3ccc(C)cc3)CC2)cc2sccc21	16.4µM*	nt	20.6µM*	nt	nt	nt
CC(C)CC(N)c1csc(Nc2cc(Oc3ccccc3)ncn2)n1 (stereo not given)	23.1µM*	0.0	20.6µM*	nt	-23.5%	20.6µM*
COC(=O)c1ccc(N2CCOCC2)c(NC(=O)c2ccco2)c1	-10.4%	11.3	-15.3%	-1.4%	9.0%	-15.4%
N#C/C(=N\Nc1ccc(S(=O)(=O)N2CCCCC2)cc1)C(N)=S	?	-12.7	?	?	?	?
CCc1nc2c(cnn2-c2ccc(F)cc2)c(=O)n1-c1ccc(N2CCC(C)CC2)cc1	16.4µM*	9.4	14.6µM*	16.4µM*	4.0%	4.6%
CCOC(=O)c1c(NC(=S)Nc2ccccc2)sc2c1CC(C)(C)SC2	16.4µM*	0.0	?	?	-12.9%	-1.4%
O=[N+]([O-])c1ccccc1S(=O)(=O)N1CCSCC1	-2.8%	0.0	8.0%	14.1%	7.9%	3.4%
Cc1ccccc1-c1cc(C(=O)n2cccn2)c2cc(Cl)ccc2n1	?	50.0	-12.7%	22.9%	10µM*	?
Cc1cc2cc(CNC(=S)Nc3ccc(OC(F)(F)F)cc3)ccc2n1C	?	11.1	?	11.4%	-12.9%	-0.8%
COc1cc(C(=O)N2CCc3c([nH]c4ccccc34)C2c2ccc(F)cc2)cc(OC)c1OC (stereo not given)	13µM*	nt	14.6µM*	nt	nt	nt
COc1ccc(NC(=O)c2cc(C3CCCCN3S(=O)(=O)c3cn(C)cn3)on2)c(C)c1 (stereo not given)	-14.2%	?	-7.2%	nt	?	5.9%
CCCCCCCCCCSc1n[nH]c(N)n1	-27.2%	7.0	-17.6%	?	-22.0%	-2.7%
CC1(C(=O)NS(=O)(=O)c2ccc(Br)cc2)CCN1C(=O)Cc1cccs1 (stereo not given)	3.1%	2.2	-19.2%	nt	13.7%	23.1%
C=CCc1c(C)nc2nc(SCC(=O)Nc3ccc(OCC)cc3)nn2c1C	1.5%	nt	-21.5%	nt	nt	nt
